Measurements as given in PubChem BioAssay (EPA / NIEHS).
Several values for one entry are separate records, joined by “and”; a condition that tells them apart may be missing. Identical values can stand only once. Inconclusive results are not listed. Where a structure was tested more than once in an assay, its records may differ in their call. Activity calls are given as the source filed them. Rule for the calls, unless noted: active = hit-call score of the fitted dose curve at least 0.9, where 1 is the maximum; inactive = score below 0.9.

Legend:
[1] = ATG_NF_kB_CIS: Attagene CIS-FACTORIAL HepG2 Assay for human Nuclear Factor Kappa B (NF-kB) (AID 2282991); settings: HepG2 Attagene cis-factorial NF-kB reporter mRNA; actives raise or lower the signal
In short: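 HepG2 cells transfected with cis-promoter-driven reporter units, so endogenous transcription factor activity is measured. Reporter mRNA quantified 24 h after dosing by RT-PCR and capillary electrophoresis, with bidirectional fitting against DMSO.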

[2] = ATG_NRF2_ARE_CIS: Attagene CIS-FACTORIAL HepG2 Assay for human Nuclear Factor Erythroid 2 Related Factor 2 (NFR2) response to Antioxidant Response Elements (ARE) (AID 2282992); settings: HepG2 Attagene ARE/NRF2 reporter, transcription factor activity; actives raise or lower the signal;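 for AC50: reporter mRNA level measured by RT-PCR and capillary electrophoresis fluorescence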
In short: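 Fluorescence intensity of reporter-specific cDNA fragments, separated by capillary electrophoresis, reflects mRNA induction in transfected HepG2 cells at 24 h. Activity is fitted bidirectionally, DMSO serving as baseline.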

[3] = ATG_Oct_MLP_CIS: Attagene CIS-FACTORIAL HepG2 Assay for human Octamer-Binding Transcription Factor (Oct) (AID 2282993); settings: HepG2 Attagene cis-factorial Oct reporter, mRNA; actives raise or lower the signal
In short: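 Using HepG2 cells bearing transfected cis-reporter constructs, mRNA induction was read after 24 h by fluorescent RT-PCR and capillary electrophoresis, with DMSO defining baseline for gain- or loss-of-signal fits.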

[4] = target: Cellular tumor antigen p53 (Homo sapiens) (UniProt P04637); assay: ATG_p53_CIS: Attagene CIS-FACTORIAL HepG2 Assay for human p53 Transcription Factor (AID 2282994); settings: HepG2 p53 cis-element reporter, Attagene mRNA; actives raise or lower the signal
Cellular tumor antigen p53 (Homo sapiens), sequence (P04637 whole entry, looked up): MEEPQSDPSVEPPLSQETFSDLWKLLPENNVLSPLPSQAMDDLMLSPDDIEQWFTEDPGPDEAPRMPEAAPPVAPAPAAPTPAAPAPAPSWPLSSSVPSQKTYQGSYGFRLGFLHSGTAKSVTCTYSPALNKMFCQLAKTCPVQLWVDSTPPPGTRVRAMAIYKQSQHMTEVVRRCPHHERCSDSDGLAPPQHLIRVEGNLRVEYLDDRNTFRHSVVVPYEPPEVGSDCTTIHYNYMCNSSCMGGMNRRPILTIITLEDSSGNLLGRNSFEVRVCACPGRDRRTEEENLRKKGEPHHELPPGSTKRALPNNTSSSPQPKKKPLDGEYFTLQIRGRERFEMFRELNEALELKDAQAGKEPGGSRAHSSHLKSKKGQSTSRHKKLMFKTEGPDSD
In short: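 Transiently transfected HepG2 (multiple cis reporter transcription units); exposure 24 h; reporter RNA via RT-PCR, 6-FAM extension, 2 h HpaI digest at 37 C, CE detection; DMSO baseline.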

[5] = BSK_3C_TissueFactor: BioMAP Diversity Plus: 3C Assay for Tissue Factor Biomarker Activity (AID 2282997); settings: BioMAP 3C HUVEC, tissue factor biomarker readout; actives raise or lower the signal
In short: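 Tissue Factor measured by ELISA, 24 h after treatment of primary HUVEC in the BioMAP 3C setting.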

[6] = BSK_3C_uPAR: BioMAP Diversity Plus: 3C Assay for Urokinase-type plasminogen activator receptor (uPAR) Biomarker Activity (AID 2282998); settings: BioMAP 3C HUVEC, uPAR biomarker ELISA; actives raise or lower the signal
In short: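 In this endothelial cell-based assay, human umbilical vein primary cells were treated with chemicals and harvested at 24 h. uPAR was quantified using ELISA, with gains or losses fitted relative to DMSO controls.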

[7] = BSK_3C_VCAM1: BioMAP Diversity Plus: 3C Assay for Vascular cell adhesion molecule 1 (VCAM1) Biomarker Activity (AID 2282999); settings: BioMAP 3C HUVEC, VCAM1 ELISA, cytokine-stimulated; actives raise or lower the signal
In short: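 Activity fitted in both directions relative to DMSO, with ELISA measurement of the surface marker on primary HUVEC (3C) at 24 h post-treatment; parallel SRB staining (0.1% SRB, TCA-fixed, 560 nm) flagged overt cytotoxicity.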

[8] = BSK_4H_Eotaxin3: BioMAP Diversity Plus: 4H Assay for Eotaxin 3 Biomarker Activity (AID 2283000); settings: primary human endothelial cells (HUVEC); actives raise or lower the signal
In short: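 Eotaxin-3 (CCL26) levels were measured by ELISA in HUVEC primary cultures 24 h post-dosing. Gain or loss of signal was fitted in both directions, with DMSO serving as baseline and negative control.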

[9] = target: human Peroxisome Proliferator-activated Receptor alpha (PPARa), PPARA (gene 5465) (UniProt Q07869); assay: ATG_PPARa_TRANS: Attagene TRANS-FACTORIAL HepG2 Assay for human Peroxisome Proliferator-activated Receptor alpha (PPARa) (AID 2283001; active = hit-call score of the fitted dose curve at least 0.9, where 1 is the maximum)
human Peroxisome Proliferator-activated Receptor alpha (PPARa), PPARA (gene 5465), sequence (Q07869 whole entry, looked up, the tested form may be a part): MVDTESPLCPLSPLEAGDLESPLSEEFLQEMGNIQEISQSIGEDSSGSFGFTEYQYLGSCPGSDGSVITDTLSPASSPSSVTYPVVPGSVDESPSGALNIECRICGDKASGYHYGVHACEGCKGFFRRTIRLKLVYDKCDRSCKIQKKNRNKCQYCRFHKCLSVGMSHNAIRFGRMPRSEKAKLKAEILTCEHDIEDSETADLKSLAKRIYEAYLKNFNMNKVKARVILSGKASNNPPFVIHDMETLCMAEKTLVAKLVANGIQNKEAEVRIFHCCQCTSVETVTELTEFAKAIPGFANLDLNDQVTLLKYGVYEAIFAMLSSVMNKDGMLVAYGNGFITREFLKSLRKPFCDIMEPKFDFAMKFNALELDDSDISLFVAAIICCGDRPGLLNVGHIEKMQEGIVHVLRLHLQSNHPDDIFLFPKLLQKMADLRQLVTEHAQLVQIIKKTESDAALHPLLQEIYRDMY
In short: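 Reporter transcripts quantified by RT-PCR plus capillary electrophoresis after 24 h treatment, fitted upward relative to DMSO. Cells: human HepG2 transiently carrying multiple GAL4-UAS reporter units driven by NR-Gal4 chimeras.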

Measured: AC50

O=NN1CCCCCC1
inactive: [1] | [2] | [3] | [4]

CCOC(=O)C(SP(=S)(OC)OC)c1ccccc1 (stereo unspecified)
active: [2] 32 µM | [6] 20 µM | [7] 25.8 µM | [8] 29.1 µM
not listed: [9]
inactive: all other assays above

O=[N+]([O-])c1ccc(Nc2ccccc2)cc1
inactive: all assays above

CCOP(=O)(OCC)SCCSCC
not listed: [9]
inactive: all other assays above

CCCCC(CC)C(=O)Cl (stereo unspecified)
inactive: [1] | [2] | [3] | [4]

O=C=Nc1ccc(Cl)cc1
inactive: [1] | [2] | [3] | [4]

O=[N+]([O-])c1cccc2ccccc12
active: [2] 23.7 µM
not listed: [9]
inactive: all other assays above

Cc1ccc2nc3sc(=O)sc3nc2c1
active: [2] 4.06 µM | [3] 6.95 µM | [6] 3.43 µM | [7] 7.59 µM | [8] 5.95 µM
inactive: [1] | [4] | [5]

O=S1OC[C@@H]2[C@H](CO1)[C@]1(Cl)C(Cl)=C(Cl)[C@@]2(Cl)C1(Cl)Cl (stereo partly specified)
active: [3] 100 µM
inactive: [1] | [2] | [4]

NC(=O)c1ccc(N)nc1
inactive: [1] | [2] | [3] | [4]

O=C1C=CC(=O)c2ccccc21
active: [2] 2.23 µM | [5] 1.93 µM | [6] 1.7 µM | [7] 3.48 µM | [8] 2.17 µM
inactive: [1] | [3] | [4]

CC(C)CP(=S)(S)CC(C)C
inactive: [1] | [2] | [3] | [4]

CCOC(=O)CC(=O)CCl
active: [1] 56.8 µM | [2] 181 µM | [3] 24.3 µM | [4] 148 µM | [6] 0.0141 µM | [7] 20 µM | [8] 20 µM
inactive: [5] | [9]

O=c1oc2ccccc2c(O)c1C(CC(O)c1ccc(-c2ccc(Br)cc2)cc1)c1ccccc1 (stereo unspecified)
inactive: [1] | [2] | [3]
active: [1] 48.4 µM | [2] 7.57 µM | [3] 40.9 µM | [4] 53.2 µM and 21.3 µM | [5] 12.7 µM | [6] 5.92 µM | [7] 21.6 µM | [8] 16.9 µM

CC(C)(C1CCC(O)CC1)C1CCC(O)CC1 (stereo unspecified)
inactive: [1] | [2] | [3] | [4]

OCCCCO
not listed: [9]
inactive: all other assays above

CC(C)[C@H](C(=O)OC(C#N)c1cccc(Oc2ccccc2)c1)c1ccc(OC(F)F)cc1 (stereo partly specified)
inactive: [1] | [2] | [3] | [4]

CCOP(=S)(OCC)SCS(=O)(=O)C(C)(C)C
not listed: [9]
inactive: all other assays above

N#Cc1ccccc1N
inactive: [1] | [2] | [3] | [4]

Brc1ccc(Oc2c(Br)cc(Br)cc2Br)c(Br)c1
inactive: [1] | [2] | [3] | [4]

C[As+](C)(C)CC(=O)[O-]
inactive: [1] | [2] | [3] | [4]

Cl[C@H]1OCCO[C@@H]1Cl
inactive: [1] | [2] | [3] | [4]

CCNc1nc(NCC)nc(SC)n1
inactive: [1] | [2] | [3] | [4]

C=C(C)C(=O)OCC(CC)CCCC (stereo unspecified)
inactive: [1] | [2] | [3] | [4]

O=NN1CCCCCCC1
inactive: [1] | [3] | [4]
active: [2] 114 µM

CC(C)[C@@H](Nc1ccc(C(F)(F)F)cc1Cl)C(=O)OC(C#N)c1cccc(Oc2ccccc2)c1 (stereo partly specified)
active: [2] 17.1 µM
inactive: [1] | [3] | [4]

C=CC(F)(C(F)(F)F)C(F)(F)C(F)(F)F (stereo unspecified)
inactive: [1] | [2] | [3] | [4]

O=C1C[C@@H]2OCC=C3CN4CC[C@]56c7ccccc7N1[C@H]5[C@H]2[C@H]3C[C@H]46
inactive: [1] | [2] | [3] | [4]

O=CCCl
active: [1] 32.7 µM | [2] 23.6 µM | [3] 26 µM
inactive: [4]

O=C(NC(=O)c1c(F)cccc1F)Nc1ccc(Cl)cc1
inactive: [1] | [2]

Cc1cc(Cl)ccc1O
active: [2] 37.1 µM
inactive: [1] | [3] | [4]

[F][Sn]([c]1ccccc1)([c]1ccccc1)[c]1ccccc1
active: [1] 0.685 µM | [3] 0.335 µM | [4] 0.316 µM
inactive: [2]
